From PubChem BioAssay AID1851 (National Center for Advancing Translational Sciences (NCATS), 2009)
Values joined by “and” are separate entries in the source; they are usually repeats but may differ in a detail not shown here. Identical values can stand only once. Among all 16,000 compounds or so, about 2,600 (16%) were called active. Roughly 20% stayed inconclusive and do not appear here. Calls come from the whole dose curve; as a rule, active = well fitted curve in the direction sought with a large enough effect; inconclusive = small, poorly fitted or top-dose-only effect, or effect the other way; inactive = no such curve, though single readings can be large or run the other way. Not all results are given here.

These molecules were tested against Cytochrome P450 2D6 (Homo sapiens) (UniProt P10635) (assay: Cytochrome panel assay with activity outcomes). Conditions: recombinant CYP, pro-luciferin dealkylation, luminescence, p450-cyp2d6; series mostly up to 57.1 µM.
Chain of Cytochrome P450 2D6 (Homo sapiens) (P10635 whole entry, looked up): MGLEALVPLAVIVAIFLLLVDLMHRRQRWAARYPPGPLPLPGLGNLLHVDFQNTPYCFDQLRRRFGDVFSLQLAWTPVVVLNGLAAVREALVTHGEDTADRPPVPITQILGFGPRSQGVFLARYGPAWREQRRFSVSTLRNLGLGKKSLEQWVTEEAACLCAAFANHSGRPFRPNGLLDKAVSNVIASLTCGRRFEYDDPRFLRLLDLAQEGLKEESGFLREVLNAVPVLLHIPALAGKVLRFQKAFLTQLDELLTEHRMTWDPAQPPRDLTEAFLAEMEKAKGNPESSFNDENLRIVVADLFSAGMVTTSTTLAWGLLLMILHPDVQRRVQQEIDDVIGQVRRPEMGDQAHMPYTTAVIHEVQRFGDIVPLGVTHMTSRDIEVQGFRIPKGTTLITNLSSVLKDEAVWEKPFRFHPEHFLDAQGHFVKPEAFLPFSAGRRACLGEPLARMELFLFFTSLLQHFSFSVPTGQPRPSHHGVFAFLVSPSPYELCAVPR
% is set by controls: 0 for no effect and ±100 for the full control effect.

AC50, inactive:
CCOc1ccc(N2C(=O)/C(=C/c3cccs3)N(CC(=O)OC)C2=S)cc1
S=C(NCc1ccccn1)Nc1cccc(Cl)c1
O=S(=O)(c1ccccc1)N1CCN(c2cc(-c3ccccc3)nc3ncnn23)CC1
CC(=O)N1CCC2(CC1)CCN(c1ccccn1)CC2
COc1cccc(Cn2c(=O)c(-c3cc(F)cc(F)c3)nc3cnc(N(C)C)nc32)c1
Cc1c(NC(=O)C(C)N2C(=O)c3ccccc3C2=O)c(=O)n(-c2ccccc2)n1C (centres undefined)
Cc1ccccc1NC(=O)c1ccc(N/N=C/c2ccccc2O)c([N+](=O)[O-])c1
CCOC(=O)[C@@]12C[C@@H]1/C(=N/O)c1ccccc1O2
Cc1nc2ncnn2c(C)c1CCC(=O)NCCC1=CCCCC1
CNc1nc(NCCOC23CC4CC(CC(C4)C2)C3)nc(OCC(F)(F)F)n1
O=c1c(-c2ccc(F)c(F)c2)nc2cncnc2n1Cc1ccccc1Cl
COc1cc(/C=N/NC(N)=O)c(Br)cc1OCC(=O)Nc1ccccc1C
CSc1nc(Cl)cc(N(CCO)CCO)n1
CCOc1cc(/C=N/NC(=O)CN2CCCCC2)ccc1OCc1ccccc1
CCNC(=S)N1CCC(NC(=O)C2CCCCC2)CC1
Cc1nn(Cc2ccc(Cl)cc2Cl)c(C)c1NC(=O)c1sc2ccccc2c1Cl
CCOc1[nH]n(-c2ccccc2)c(=O)c1C=Nc1ccc(Cl)cc1
Cc1cccc2nc(C(F)(F)F)nc(=O)n12
COc1ccccc1NC(=O)c1sc2ncn(Cc3ccccc3C)c(=O)c2c1C
CCOC(=O)c1ccc(N/C=C/C(=O)c2ccc(OC)cc2)cc1
COc1cccc2c1OC1(C)CC2/C(=C(\C)O)C(=O)N1 (centres undefined)
CCN(CC)c1ncnc2c1sc1nc(C)cc(C)c12
CC1(C)CC(=O)C(C(C#Cc2ccccc2)C2=C(O)CC(C)(C)CC2=O)=C(O)C1
COc1ccc(C(=O)N2CCC3(CCN(Cc4ccncc4)CC3)CC2)cc1
O=C(c1cc(C(F)(F)F)cc(C(F)(F)F)c1)N1CCC2(CC1)CN(c1ccccc1)C2
CS(=O)(=O)N1CCC2(CCCN(C(=O)Nc3cccc(F)c3)C2)CC1
CCN1CCc2nc(N)oc2CC1
N#C/C(=C(/O)CN1CCCCC1)c1nc(-c2ccc(Cl)cc2)cs1
CCOc1ccc(NC(=O)CSc2nc(C)c3c(c2C#N)CCCC3)cc1
Cc1cccnc1NC(=O)C12CCC(C)(C(=O)O1)C2(C)C (centres undefined)
CCn1c(SCC(=O)NC(=O)NCc2ccco2)nnc1-c1cccs1

AC50, active:
COC(=O)N1CCC2(CCCN(Cc3ccc(C#N)cc3)C2)CC1 0.316 µM
CCCn1nc2cc(C(=O)NCCc3ccc(C)cc3)ccc2c1OCC 3.55 µM
Cn1cccc1C(=O)N1CCC2(CCN(Cc3ccccc3)CC2)CC1 7.94 µM
Cc1cccc(OCCn2c(-c3ccco3)nc3ccccc32)c1 5.01 µM
CC(=O)NCCNc1ncnc2ccc(-c3ccccc3Cl)cc12 15.8 µM
CC(C)CN1CCCC2(CCN(C(=O)c3cc(C(F)(F)F)cc(C(F)(F)F)c3)CC2)C1 10 µM
Clc1ccc(CO[C@@H](Cn2ccnc2)c2ccc(Cl)cc2Cl)cc1 0.2 µM
Cc1ccccc1-c1cncnc1NCc1cccnc1 15.8 µM
CCOC(=O)c1c(C(C)(C)C)oc2ccc(O)cc12 14.1 µM
CN(C)Cc1ccccc1-c1nc(N(C)Cc2ccco2)c2ccccc2n1 0.794 µM
CC1(C)SC(=S)N(NC(=O)Nc2ccccc2)C1N(O)C(=O)Nc1ccccc1 (centres undefined) 25.1 µM
CCC1(C)Cc2c(sc3nnn(CC(=O)Nc4cccc5ccccc45)c(=O)c23)CO1 (centres undefined) 15.8 µM
COc1cc(CNCCN2CCOCC2)ccc1OCc1ccccc1Cl 11.2 µM

activity, negative = inhibition, inactive:
Nc1ccc(N=Nc2ccc(-c3ccc(O)cc3)cc2)c2ccc(S(=O)(=O)O)cc12 3.2% [at 11.4 µM]
O=C1OCCC=C1[C@@H](O)CCc1ccccc1 -2.43% [at 11.4 µM]
CON(C)C(=O)c1nnc2c3ccccc3n(S(=O)(=O)c3ccc(C)cc3)c2n1 -3.04% [at 11.4 µM] and -5.32% [at 11.4 µM]
Cc1nc2ccccc2nc1-c1ccc(N=[N+]([O-])c2ccc(-c3nc4ccccc4nc3C)cc2)cc1 -15.4% [at 11.4 µM]
C[C@@H](CNC(N)=O)NC(N)=O -3.67% [at 11.4 µM]
